The sample as a whole holds a higher share of hits than the screen did.
Cycloheximide cs: affects cycloheximide protein synthesis inhibition readout, counter-screen; cell reporter, cycloheximide protein synthesis inhibition counterscreen; 300,000 tested, 12% active; max response, %; in the data active means max response mostly above about 13%, no sharp cut-off; inactive means mostly below about 14%; further: read at 38.3 µM for the half of the compounds with a filed dose
Giardia FBPA inh: blocks Giardia fructose-bisphosphate aldolase activity | 290,000 tested, 0.71% active | Potency, µM (doses to about 59.6 µM), actives largely listed as inhibitors | purified Giardia FBPA | AID 2451; further: nearly all actives have a fitted effect of over 55% in size
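40 nM FBPA preincubated 10 min at RT with compound (up to 57.5 uM final), then substrate plus GAPDH/TPI/NAD/arsenate coupling and diaphorase/resazurin added. Fluorescence read after 20 min at RT, 525/598 nm.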
TbPYK inhibitor: inhibitors of Trypanosoma brucei pyruvate kinase; Q57TT1; AID 624173; TbPYK enzyme, Kinase-Glo Plus ATP luminescence, 45 min; 410,000 tested, 0.12% active; Potency, µM (series often up to 76.8 µM), actives largely listed as inhibitors; further: nearly all actives have a fitted effect of over 50% in size
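TbPYK + substrate in 50 mM TEA pH 7.2, 100 mM KCl, 10 mM MgCl2, 0.05% BSA, 0.01% Tween-20; cpd pinned; ADP 130 uM final; 45 min RT; Kinase-Glo Plus 10 min; luminescence endpoint.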
LmPK inhibitor: blocks Leishmania mexicana pyruvate kinase activity. Potency, µM (doses to about 57.5 µM), usual class: inhibitors. 290,000 tested, 0.37% active. purified LmPK, Kinase-Glo ATP luminescence, 1 h
Target sequence (Q27686 whole entry, looked up): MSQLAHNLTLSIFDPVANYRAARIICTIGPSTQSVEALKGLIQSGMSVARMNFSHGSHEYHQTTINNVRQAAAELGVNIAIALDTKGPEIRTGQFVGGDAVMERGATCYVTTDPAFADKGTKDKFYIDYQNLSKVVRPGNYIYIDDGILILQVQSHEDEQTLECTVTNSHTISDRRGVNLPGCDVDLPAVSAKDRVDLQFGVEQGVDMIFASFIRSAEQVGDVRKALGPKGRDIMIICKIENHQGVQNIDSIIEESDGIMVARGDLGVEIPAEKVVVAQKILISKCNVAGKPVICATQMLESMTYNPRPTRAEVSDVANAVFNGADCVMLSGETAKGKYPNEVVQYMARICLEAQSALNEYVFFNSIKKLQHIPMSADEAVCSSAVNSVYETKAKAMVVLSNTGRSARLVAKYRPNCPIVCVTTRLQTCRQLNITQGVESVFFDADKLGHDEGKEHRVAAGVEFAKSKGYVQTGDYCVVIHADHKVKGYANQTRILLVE
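Purified LmPK (0.1 nM) converted ADP (0.1 mM) to ATP with PEP (0.5 mM) in imidazole buffer pH 7.2 with KCl and MgCl2, 1 h at room temperature. ATP was read by Kinase-Glo luminescence; data normalized to uninhibited and no-enzyme controls.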
Shiga inhibitor: blocks Shiga toxin action in Vero cells; Vero cells, Shiga toxin protein synthesis inhibition reporter; 290,000 tested, 9.2% active; inhibition, % at 38.7 µM; in the data active means inhibition mostly above about 28%, no sharp cut-off; inactive means mostly below about 43%
RE007 growth inh: less growth of the S. pombe RE007 Vpr strain | Potency, µM (doses to about 92.2 µM), usual class: inhibitors | 360,000 tested, 0.21% active | S. pombe RE007 Vpr strain, BacTiter-Glo ATP luminescence, 24 h | AID 651644; active means well fitted falling curve with a large enough effect; inconclusive means small, poorly fitted or top-dose-only effect; inactive means no such curve, though single readings can be large or run the other way; further: nearly all actives have a fitted effect of over 50% in size
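Fission yeast RE007 carrying one integrated HIV-1 vpr copy, seeded at OD 0.01 in PMG+AL medium with 23 nL pinned compound. Grown 24 h at 30 degrees; viability read by BacTiter-Glo luminescence after 5 min.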
A number is an active result; n = inactive; u = inconclusive; x = no result given; + = active, no number; ! = a repeat was not active; [ ] = another dose, or the depositor's remark. Unless noted, the call rests on the fitted dose curve; in most records, active means well fitted curve in the direction sought with a large enough effect; inconclusive means small, poorly fitted or top-dose-only effect, or another doubt; inactive means no such curve, though single readings can be large; an effect the other way counts as inactive or inconclusive.

SMILES	Cycloheximide cs	Giardia FBPA inh	TbPYK inhibitor	LmPK inhibitor	Shiga inhibitor	RE007 growth inh
O=C(Nc1ncccc1Cl)C1COc2ccccc2O1 (configuration not stated)	53	n	n	n	161	n
Cc1cc(=O)[nH]c(N/N=C/c2cccs2)n1	23	n	n	n	n	n
Brc1ccc(/C=N/Nc2ccccn2)cc1	40.1	n	n	n	181.8	n
CCN(CC)CC(=O)Nc1c(C)cc(C(C)(C)C)cc1C	32	n	n	n	40	n
COc1ccc(C(=O)c2ccc(Cl)cc2)cc1	n	n	n	n	n	n
COc1ccc(N=Cc2[nH]c3ccccc3c2O)cc1	30.6	14.1µM	n	n	42.2	n
Cc1occc1-c1nnc(SCC(=O)c2ccc(Cl)cc2)n1CC1CCCO1 (configuration not stated)	n	n	n	n	n	n
CCOc1ccccc1Nc1ccc(C(=O)O)cc1N	n	n	n	n	n	n
CCOC(=O)c1c(C)[nH]c(C(=O)OCc2ccc(C)cc2)c1C	x	x	n	x	x	n
COc1ccccc1C(=O)COC(=O)c1ccccc1O	31	n	n	n	95	n
COc1ccc(N=C2C(=Nc3ccc(OC)cc3)N(c3ccc(N(C)C)cc3)C(=S)N2c2ccc(OC)cc2)cc1	n	n	n	n	n	n
CCCCC(=O)NC1(C(F)(F)F)C(=O)N(CC(C)C)C2=C1C(=O)CC(C)(C)C2 (configuration not stated)	n	n	n	n	44	n
CCCCCCOC(=O)C[N+](C)(C)CCOC1CC2CCC1(C)C2(C)C (configuration not stated)	19.3	n	n	n	n	n
N#Cc1ccccc1CSCCNC(=O)Cc1c(F)cccc1Cl	17	n	n	n	n	n
O=C1/C(=C/c2cccs2)SC(=S)N1c1cccc(O)c1	26	n	n	n	n	n
Cc1cc(C(=O)N/N=C/c2ccc(O)c([N+](=O)[O-])c2)n[nH]1	n	n	n	n	n	n
CSCCOC(=O)C1=C(C)Nc2ccc(C)cc2S1	13.8	u	n	n	n	n
CCc1ccc(CN(C)C(=O)C2CCC(=O)N(CC3CCCCC3)C2)cc1 (configuration not stated)	38	n	n	n	n	n
CCCCn1c(N)c(N(CC(C)C)C(=O)CSCc2ccc(Cl)c(Cl)c2)c(=O)[nH]c1=O	x	x	n	x	x	n
O=C(NCCCN1CCCC1=O)Nc1ccccc1F	19	n	n	n	37	n
Cc1ccc(C)c(OCc2cc(C(=O)N(C)Cc3nccs3)no2)c1	23	n	n	n	52	n
COc1cc(C(=O)Nc2ccc(-c3nc4ccccc4o3)c(O)c2)cc(OC)c1OC	x	x	n	x	x	x
O=C(O)c1ccc(Nc2nc(-c3ccccc3)cs2)cc1	27	n	n	n	112	n
Cc1ccc(NC(=O)c2cccc3cccnc23)cc1	35	n	n	n	111	n
CCOC(=O)c1cc2c(nc1N)CCCC2	n	n	n	n	n	n
SMILES	Cycloheximide cs	Giardia FBPA inh	TbPYK inhibitor	LmPK inhibitor	Shiga inhibitor	RE007 growth inh
CN(C(=O)CSc1nnc(N)s1)C1CCCCC1	n	n	n	n	n	n
CSCCC(NS(=O)(=O)c1ccc2c(c1)oc(=O)n2C)C(=O)NCc1ccc(Cl)cc1 (configuration not stated)	x	x	n	x	x	x
C[C@@H]1CN(C(=O)c2cc(COc3cccc(C(F)(F)F)c3)on2)C[C@H](C)O1	n	x	n	n	n	n
CC(C)COc1ccc(/C(=N/O)c2ccccc2)cc1	29.7	n	n	n	n	n
CCOc1ccc2nc(SCC(=O)NC3CC3)sc2c1	15	n	n	n	n	n
COc1ccc(N2CCN(C(CNC(=O)C(=O)NCCCN(C)C)c3cccnc3)CC2)cc1 (configuration not stated)	x	x	n	x	x	x
O=C(NCCOc1ccccc1)C1CCC(=O)N(CCc2ccc(Cl)cc2)C1 (configuration not stated)	19	x	n	n	n	n
CCCN1Cc2cccc(C(=O)Nc3ccc(OC)cc3OC)c2C1=O	x	x	n	x	x	x
CC1(C)CC(=O)C2=C(C1)O[C@@]1(c3ccsc3)Cc3cc(C#N)ccc3C2O1	n	n[12.9 µM]	x	n[11.5 µM]	n	x
Cc1ccc(NC(=O)Nc2cc(S(C)(=O)=O)ccc2Cl)cc1	36	n	n	n	78	n
CN(C)c1ccc(/C=N/NC(=O)COc2ccccc2)cc1	37.6	n	n	n	43.7	n
CC(C)(C)c1ccc(NC(=O)COC(=O)C2(C)CC2(Cl)Cl)cc1 (configuration not stated)	49	n	n	n	77	n
COc1ccc(Cn2c(C3CC3)nc3ccc(NC(=O)C4CC4)cc3c2=O)cc1	23.7	n	n	n	84.0	n
O=C1NC2(Nc3ccccc31)C(=O)Nc1ccc(Br)cc12 (configuration not stated)	n	n	n	n	n	n
O=C1Nc2ccccc2S/C1=C\C(=O)N1CCCC1	27	n	x	n	72	x
Cc1ccc2nc(-c3ccc(Cl)c(NC(=O)c4ccc5c(c4)OCCO5)c3)oc2c1	x	x	n	x	x	x
CCCC(=O)N1CCN(c2ccc(NC(=O)c3ccc([N+](=O)[O-])o3)cc2)CC1	n	n	n	n	n	n
Nc1cc(Cl)ccc1C(=O)OCC(=O)N1CCCCCC1	x	x	n	x	x	n
Cc1cccc(-c2c3c(=O)n(C)c(=O)n(C)c3cn2-c2ccccc2O)c1	n	12.6µM	n	n	n	n
CCC(=O)Nc1cc(C)c(NC(=O)c2ccco2)cn1	n	n	n	n	n	n
N#Cc1c(NC(=O)c2cc([N+](=O)[O-])ccc2N2CCOCC2)sc2c1CCCC2	30	n	n	n	+	n
O=C(Nc1ccc(C(=O)N2CCCCC2)cc1)c1ccccc1Br	x	x	n	x	x	n
CC(C)OC(=O)c1ccc(NC(=O)CSc2nc3ncccc3[nH]2)cc1	23	n	n	n	46	n
CC(=O)Nc1ccccc1-c1nnn(CC(=O)Nc2ccc3c(c2)OCCO3)n1	24.5	n	n	n	n	n
OCC#CCSc1nnc(-c2ccccc2Br)o1	27	n	n	n	n	n
SMILES	Cycloheximide cs	Giardia FBPA inh	TbPYK inhibitor	LmPK inhibitor	Shiga inhibitor	RE007 growth inh
CN(C)S(=O)(=O)c1cccc(C(=O)OCC(=O)Nc2ccc3c(c2)OCCO3)c1	x	x	n	x	x	n
Cc1noc(C)c1COC(=O)CNC(=O)c1cccc(F)c1	n	n	n	n	n	n
c1ccc(Cc2noc(CN3CCN(CCOc4ccccc4)CC3)n2)cc1	n	n	n	n	n	n
C/C(CCC(C)C)=N\Nc1cc(C)c2ccccc2n1	n	n	n	n	n	n
c1ccc(-c2nc(N3CCOCC3)s[n+]2-c2ccccc2)cc1	57	n	2.5µM	n	40	x
O=C(N/N=C/c1cc(Br)c(O)c(Br)c1)c1cccnc1	n	n	n	n	n	n
COc1cccc(CN2CC(C(=O)NCCc3ccc(C)o3)CCC2=O)c1 (configuration not stated)	n	x	n	n	n	n

Assay outcomes (PubChem)
